Experimental data as given in PubChem BioAssay AID489043 (National Center for Advancing Translational Sciences (NCATS), 2010).
Inconclusive results are not listed. The source made the active and inactive calls. Calls come from the whole dose curve; as a rule, active = well fitted activation curve with a large enough effect; inconclusive = small, poorly fitted or top-dose-only effect; inactive = flat fitted curve, though single readings scatter.

biological target: Relaxin receptor 2 (Homo sapiens) (UniProt Q8WXD0); experiment: qHTS Assay for Agonists of the Relaxin Receptor RXFP1: RXFP2 Hit Validation; conditions: HEK293 RXFP2 cAMP TR-FRET, 30 min; series mostly up to 115 µM; note: nearly all actives have a fitted effect of over 65% in size
Sequence (Q8WXD0 whole entry, looked up): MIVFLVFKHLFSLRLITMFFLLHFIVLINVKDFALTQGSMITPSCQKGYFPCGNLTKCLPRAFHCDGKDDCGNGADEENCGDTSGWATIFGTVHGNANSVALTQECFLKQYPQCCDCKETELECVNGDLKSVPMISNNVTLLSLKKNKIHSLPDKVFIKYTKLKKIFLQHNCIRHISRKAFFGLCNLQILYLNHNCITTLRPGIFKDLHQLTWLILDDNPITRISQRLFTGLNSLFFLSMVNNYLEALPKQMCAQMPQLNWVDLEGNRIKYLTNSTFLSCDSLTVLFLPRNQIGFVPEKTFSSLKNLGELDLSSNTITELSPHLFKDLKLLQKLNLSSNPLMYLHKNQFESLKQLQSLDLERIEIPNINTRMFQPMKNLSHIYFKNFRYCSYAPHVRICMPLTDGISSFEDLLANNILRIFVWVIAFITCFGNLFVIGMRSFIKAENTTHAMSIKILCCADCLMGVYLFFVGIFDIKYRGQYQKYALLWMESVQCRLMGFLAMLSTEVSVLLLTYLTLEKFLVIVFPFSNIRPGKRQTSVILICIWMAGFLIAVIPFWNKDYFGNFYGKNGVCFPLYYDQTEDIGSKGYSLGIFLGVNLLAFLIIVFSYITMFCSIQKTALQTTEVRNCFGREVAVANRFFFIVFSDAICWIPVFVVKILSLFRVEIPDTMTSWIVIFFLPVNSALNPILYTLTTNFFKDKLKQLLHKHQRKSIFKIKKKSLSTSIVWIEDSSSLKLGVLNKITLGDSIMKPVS
In short: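 HEK293 cells expressing RXFP2, cultured 16-24 hr, treated 30 min at 37C with compounds plus PDE4 inhibitor Ro 20174. cAMP measured by HTRF TR-FRET; EC50 from Hill fits, normalized to buffer and 29 nM porcine relaxin.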
Potency is the fitted concentration of half-maximal effect.

| SMILES | Potency |
| --- | --- |
| O=C(O)c1cc(-c2ccco2)nc2ccc(Br)cc12 | 17.3 µM (active) |
| O=[N+]([O-])c1cccc(CSc2nnc3ccccn23)c1 | 34.6 µM (active) |
| Cc1cccc(NC(=O)c2ccccc2NC(=O)C2CCCCC2)c1C | inactive |
| O=C(Nc1ccc(Cl)cc1)Nc1ccccc1Sc1ncc([N+](=O)[O-])s1 | inactive |
| CC(=O)Nc1ccc(NC(=O)CSc2ccc3nnc(-c4ccccn4)n3n2)cc1 | inactive |
| COC(=O)Cn1cnc2c(C#N)c3n(c2c1=O)CCCC3 | 30.9 µM (active) |
| CN(C)c1ccc(C(=S)N2CCN(S(=O)(=O)c3ccccc3)CC2)cc1 | inactive |
| O=C(O)CSc1ccnc2cc(Cl)ccc12 | 21.8 µM (active) |
| CCN(CC)c1ccc(S(=O)(=O)N2CCOCC2)cc1NC(=O)CSc1nncn1C | 12.3 µM (active) |
| Brc1ccc2ncnc(NCc3cccnc3)c2c1 | 43.6 µM (active) |
| CCC(=O)Nc1ccc(-n2nnnc2SCC(=O)NNC(=O)c2ccco2)cc1 | inactive |
| COc1ccc(OC)c(NC(=O)CSc2ccc3nnc(-c4cccnc4)n3n2)c1 | inactive |
| c1ccc(COn2nnc3ccccc32)c(COn2nnc3ccccc32)c1 | inactive |
| Nc1ncnc2c1ncn2C1OC(CO)C(O)C1O (configuration not stated) | 7.76 µM (active) |
| O=C1CN(c2nc3ccccc3n3cnnc23)CC(=O)N1CCc1ccccc1 | inactive |
| Cc1cccc(C(=O)Nc2ccccc2C(=O)NCc2ccco2)c1 | inactive |

| SMILES | Potency |
| --- | --- |
| CC(=O)CCCCn1c(=O)c2c(ncn2C)n(C)c1=O | inactive |
| CCNc1nc(NCC)nc(N(C)/N=C/c2ccco2)n1 | inactive |
| N#Cc1c(N)nc(SCC(=O)C23CC4CC(CC(C4)C2)C3)c(C#N)c1-c1ccc(Cl)cc1 | 12.3 µM (active) |
| COCCNC(=O)NC(=O)COC(=O)C12CC3CC(CC(NC(C)=O)(C3)C1)C2 | inactive |
| Nc1nnc(CC(=O)N/N=C/c2ccc(-c3ccc(Cl)cc3Cl)o2)s1 | inactive |
| CC1(C)Cc2nc3sc4c(SCC(=O)NC(c5ccccc5)c5ccccc5)ncnc4c3cc2CO1 | 6.15 µM (active) |
| CC1(C)Cc2c(sc3c2c2ncnn2c2nnc(SCC(=O)NCc4ccco4)n32)CO1 | 7.76 µM (active) |
| Cc1noc(NS(=O)(=O)c2ccc(N3Cc4ccccc4C3=O)cc2)c1C | 11.9 µM (active) |
| N#CCCSc1ncnc2c1oc1ccccc12 | 19.4 µM (active) |
| CC(=O)Nc1cccc(NC(=O)CSc2nc3c(c(=O)n(C)c(=O)n3C)n2C)c1 | 34.6 µM (active) |
| CN(C)CCCn1c(SCC(=O)Nc2nc(-c3cccc(Br)c3)cs2)nc2ccccc2c1=O | inactive |
| Cc1cc(NC(=O)CSc2ncnc3c2cnn3-c2cccc(Cl)c2)no1 | inactive |
| CCCC(=O)Nc1ncnc2c1ncn2[C@@H]1O[C@@H]2COP(=O)(O)O[C@H]2[C@H]1OC(=O)CCC | 1.38 µM (active) |
| CCCN(CCC)S(=O)(=O)c1cc(CN2C(=O)c3cccnc3C2=O)ccc1OC | 24.5 µM (active) |
| Cc1cc(Br)c2nc3c(c(C(=O)O)c2c1)CCCCC3 | 1.94 µM (active) |
| CCCC(=O)Nc1ncnc2c1ncn2[C@@H]1O[C@@H]2OP(=O)(O)OC[C@H]2[C@H]1OC(=O)CCC | 0.868 µM (active) |
